Records with an inconclusive call do not appear. Unless noted, calls come from the whole dose curve; as a rule, active = well fitted curve in either direction with a large enough effect (not every such curve was filed as active); inconclusive = small, poorly fitted or top-dose-only effect, or another doubt; inactive = flat fitted curve, though single readings scatter.
Legend:
[1] = AP1 Signaling Pathway (AID 357); conditions: ME-180 AP-1-bla reporter, EGF-induced, beta-lactamase ratio, 5 h; at 17.2 µM (top of the series) unless noted; note: % is set by controls: 0 for no effect and ±100 for the full control effect
How it was run: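 In this screen, ME-180 cells in Opti-MEM with 0.5% dialyzed FBS received EC50 EGF and compound titrations for 5 h. AP-1 reporter beta-lactamase was detected via CCF4 ratio, giving AC50 for positive and negative modulators.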

[2] = NFAT Signaling Pathway (AID 444); conditions: Jurkat NFAT-bla M1, carbachol, beta-lactamase ratio, 5 h; at 17.2 µM (top of the series) unless noted;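 note: carbachol stimulus at about its EC50 of 1 µM final; % is set by controls: 0 for no effect and ±100 for the full control effect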
How it was run: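 Read-out: CCF4 FRET ratio (460 nm/530 nm) after 1 h RT dye loading, used for %activity and AC50 from titration series. Cells: Jurkat NFAT-β-lactamase/M1 line, treated with compound plus 1 uM carbachol for 5 h, 37 °C.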

[3] = Stat Signaling Pathway (AID 446); conditions: ME-180 (cervical carcinoma) SIE beta-lactamase reporter, IL-6 stimulated, 5 h; at 17.2 µM (top of the series) unless noted;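 note: ME-180 cervical cancer cells given 40 pM IL-6 alongside compound; SIE-controlled beta-lactamase reporter measured as 460/530 nm FRET emission ratio; % is set by controls: 0 for no effect and ±100 for the full control effect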
How it was run: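 FRET read-out (405 nm excitation, 460/530 nm emission) of a beta-lactamase reporter under a STAT-inducible element in ME-180 cervical carcinoma cells. Cells with compound receive 40 pM IL-6 for 5 h. Values are normalised to AC90 stimulation and AC90 JAK-inhibitor controls.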

[4] = molecular target: Glucocorticoid receptor (Homo sapiens) (UniProt P04150); assay: GR-GFP Redistribution (AID 450;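 active = compounds whose dose series gives a full or clear partial fitted curve of increased nuclear translocation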; note: potency is the fitted concentration of half-maximal effect)
Chain of Glucocorticoid receptor (Homo sapiens) (P04150 whole entry, looked up): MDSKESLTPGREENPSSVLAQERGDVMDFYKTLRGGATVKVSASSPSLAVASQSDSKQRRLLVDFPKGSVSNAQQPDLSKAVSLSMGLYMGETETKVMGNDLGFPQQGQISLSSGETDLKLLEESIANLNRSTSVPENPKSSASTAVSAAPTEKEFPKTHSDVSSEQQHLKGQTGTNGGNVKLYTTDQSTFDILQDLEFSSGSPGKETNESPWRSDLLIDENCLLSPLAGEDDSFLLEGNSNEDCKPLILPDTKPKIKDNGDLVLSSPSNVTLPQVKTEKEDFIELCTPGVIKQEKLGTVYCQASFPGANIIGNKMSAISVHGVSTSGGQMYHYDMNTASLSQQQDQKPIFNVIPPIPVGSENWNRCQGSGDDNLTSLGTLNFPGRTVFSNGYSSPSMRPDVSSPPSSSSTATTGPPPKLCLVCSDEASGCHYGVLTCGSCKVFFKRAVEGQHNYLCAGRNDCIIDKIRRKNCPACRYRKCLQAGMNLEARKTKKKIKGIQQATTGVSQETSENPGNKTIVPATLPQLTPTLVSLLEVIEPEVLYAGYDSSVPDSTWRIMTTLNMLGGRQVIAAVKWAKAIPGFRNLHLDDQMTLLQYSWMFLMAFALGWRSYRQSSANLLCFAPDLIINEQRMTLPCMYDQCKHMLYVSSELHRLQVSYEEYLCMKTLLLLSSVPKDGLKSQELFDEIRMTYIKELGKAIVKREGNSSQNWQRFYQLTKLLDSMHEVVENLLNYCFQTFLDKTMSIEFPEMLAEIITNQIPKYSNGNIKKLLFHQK

COc1cccc(NC(=O)CSC2=C(C#N)C(c3ccco3)C3=C(CCCC3=O)N2)c1 (stereo not given)
inactive: activity change, negative = inhibition [1] -18.7% | activity change, negative = inhibition [2] -16% | activity, negative = inhibition [3] -7.07% | Potency [4] > 20.6 µM

COc1nnnc2c1sc1nc(N3CCOCC3)c3c(c12)CC(C)(C)OC3
inactive: activity change, negative = inhibition [1] -3.49% | activity change, negative = inhibition [2] -9.1% | activity, negative = inhibition [3] -7.42% | Potency [4] > 20.6 µM

COc1ccc(-n2ncc3c(N4CCC(C(N)=O)CC4)ncnc32)cc1
inactive: activity change, negative = inhibition [1] -0.0678% | activity change, negative = inhibition [2] 6% | activity, negative = inhibition [3] -1.03% | Potency [4] > 20.6 µM

COc1ccc(NC(=O)c2c(C)cc(=O)oc2C)c(OC)c1
inactive: activity change, negative = inhibition [1] 6.98% | activity change, negative = inhibition [2] 16.2% | activity, negative = inhibition [3] 10.7% | Potency [4] > 20.6 µM

O=C(O)CC(NCc1ccco1)C(=O)OCCc1ccccc1 (stereo not given)
inactive: activity change, negative = inhibition [1] 2.29% | activity change, negative = inhibition [2] 5.37% | activity, negative = inhibition [3] 0.0661% | Potency [4] > 20.6 µM

C/C(=N\O)C(=O)NCCCNCCCN(C)C
inactive: activity change, negative = inhibition [1] 2.66% | activity change, negative = inhibition [2] -0.0528% | activity, negative = inhibition [3] 14.2% | Potency [4] > 20.6 µM

CN(C)c1ccc(C=NCCC2(O)CCOC(C)(C)C2)cc1 (stereo not given)
inactive: activity change, negative = inhibition [1] 0.733% | activity change, negative = inhibition [2] 4.94% | activity, negative = inhibition [3] -0.198% | Potency [4] > 20.6 µM

CC(=O)c1c(C(C)=O)c(C)n(NC(=O)c2ccncc2)c1C
inactive: activity change, negative = inhibition [1] 2.53% | activity change, negative = inhibition [2] 3.09% | activity, negative = inhibition [3] 17% | Potency [4] > 20.6 µM

CCOC(=O)CSc1nc(C)c(C(C)=O)cc1C#N
inactive: activity change, negative = inhibition [1] 8.73% | activity change, negative = inhibition [2] -3.61% | activity, negative = inhibition [3] 6.11% | Potency [4] > 20.6 µM

CCCOc1ccc(/C(O)=C2/C(=O)C(=O)N(CCCN3CCOCC3)C2c2ccncc2)cc1 (stereo not given)
inactive: activity change, negative = inhibition [1] -5.76% | activity change, negative = inhibition [2] 16.4% | activity, negative = inhibition [3] 5.77% | Potency [4] > 20.6 µM

O=c1[nH]c(CN2CCCCC2)nc2c1C1(CCCCC1)Cc1ccccc1-2
inactive: activity change, negative = inhibition [1] 24.9% | activity change, negative = inhibition [2] 4.2% | activity, negative = inhibition [3] -5.46% | Potency [4] > 20.6 µM

Cc1c(C(=O)O)sc(=S)n1-c1ccccc1
inactive: activity change, negative = inhibition [1] 11% | activity change, negative = inhibition [2] 2.74% | activity, negative = inhibition [3] 4.36% | Potency [4] > 20.6 µM

CCOC(=O)c1[nH]c2cc3c(cc2c1NC(=O)CN1CC(C)CC(C)C1)OCO3 (stereo not given)
inactive: activity change, negative = inhibition [1] -14.1% | activity change, negative = inhibition [2] -21% | activity, negative = inhibition [3] -2.27% | Potency [4] > 20.6 µM

CC1(C(=O)CSc2nc3ccccc3s2)CCC(=O)O1 (stereo not given)
inactive: activity change, negative = inhibition [1] -6.34% | activity change, negative = inhibition [2] 1.72% | activity, negative = inhibition [3] 4.74% | Potency [4] > 20.6 µM

CCC(NC(=O)Nn1cnnc1)(C(F)(F)F)C(F)(F)F
inactive: activity change, negative = inhibition [1] 21.2% | activity change, negative = inhibition [2] -0.332% | activity, negative = inhibition [3] 5.97% | Potency [4] > 20.6 µM

O=C(Nc1nccs1)NC(C(F)(F)F)C(F)(F)F
inactive: activity change, negative = inhibition [1] -10.3% | activity change, negative = inhibition [2] 9.14% | activity, negative = inhibition [3] 10.4% | Potency [4] > 20.6 µM

COc1ccc(Cn2c(O)cc(=O)[nH]c2=O)cc1
inactive: activity change, negative = inhibition [1] 27.1% | activity change, negative = inhibition [2] -0.64% | activity, negative = inhibition [3] -3.75% | Potency [4] > 20.6 µM

CC1(C)CNC(=O)c2sc(N3CCOCC3)nc2C1
inactive: activity change, negative = inhibition [1] -10.8% | activity change, negative = inhibition [2] 26.7% | activity, negative = inhibition [3] 3.19% | Potency [4] > 20.6 µM

Cc1cc(=O)oc(C)c1C(=O)n1nc(C)c2c1C[C@@H]1[C@H]2C1(C)C
inactive: activity change, negative = inhibition [1] -2.2% | activity change, negative = inhibition [2] -1.13% | activity, negative = inhibition [3] -1.83% | Potency [4] > 20.6 µM

Clc1ccc(COc2ccccn2)c(Cl)c1
inactive: activity change, negative = inhibition [1] 10% | activity change, negative = inhibition [2] -8.68% | activity, negative = inhibition [3] 15.3% | Potency [4] > 20.6 µM

c1ccc(CN2CCN(c3nc(-c4ccccn4)nc4ccccc34)CC2)cc1
inactive: activity change, negative = inhibition [1] 14.9% | activity change, negative = inhibition [2] -29% | activity, negative = inhibition [3] 6.73% | Potency [4] > 20.6 µM

Cc1ccc(-n2ncc3c(NCCCN4CCCC4=O)ncnc32)c(C)c1
inactive: activity change, negative = inhibition [1] -15.8% | activity change, negative = inhibition [2] 11.5% | activity, negative = inhibition [3] 9.31% | Potency [4] > 20.6 µM

Cc1ccc(C(=O)C2C(c3cccs3)NC(=O)NC2(O)C(F)(F)F)cc1 (stereo not given)
inactive: activity change, negative = inhibition [1] 1.39% | activity change, negative = inhibition [2] 8.36% | activity, negative = inhibition [3] 0.646% | Potency [4] > 20.6 µM

CCN(CC)C(=O)CSC1=C(C#N)C(c2cccs2)C=C(C)N1 (stereo not given)
inactive: activity change, negative = inhibition [1] -28.4% | activity change, negative = inhibition [2] -9.19% | activity, negative = inhibition [3] 6.46% | Potency [4] > 20.6 µM

CC(C)Cn1cnc2c(c1=O)c1nc3ccccc3nc1n2Cc1ccc2c(c1)OCO2
inactive: activity change, negative = inhibition [1] -7.49% | activity change, negative = inhibition [2] 8.7% | activity, negative = inhibition [3] -6.69% | Potency [4] > 20.6 µM
